# Reference: PubChem BioAssay (EPA / NIEHS)
# Records with an inconclusive call do not appear. Active and inactive are the calls of the source. Rule for the calls, unless noted: active = hit-call score of the fitted dose curve at least 0.9, where 1 is the maximum; inactive = score below 0.9.
# Legend:
# [1] = read-out: Monocyte Chemoattractant Protein-1 (MCP1), CCL2 (gene 6347); experiment: BSK_LPS_MCP1: BioMAP Diversity Plus: LPS Assay for Monocyte Chemoattractant Protein-1 (MCP1) Biomarker Activity (AID 2283081); conditions: primary human HUVEC with PBMC; actives raise or lower the signal;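 for AC50: secreted MCP-1 protein quantified by ELISA in culture supernatant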
# Summary of the method: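 ELISA read-out of MCP-1 after 24 h chemical dosing of a human umbilical vein endothelial cell/peripheral blood mononuclear cell co-culture stimulated with LPS. Gain or loss of signal fitted relative to DMSO controls.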
# [2] = BSK_LPS_PGE2: BioMAP Diversity Plus: LPS Assay for Prostaglandin E2 (PGE2) Biomarker Activity (AID 2283082); conditions: primary human HUVEC with PBMC; actives raise or lower the signal
# Summary of the method: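 PGE2 release measured by ELISA in an LPS-activated co-culture of human umbilical vein endothelial cells and peripheral blood mononuclear cells, read at 24 h post-dosing. DMSO served as baseline for bidirectional curve fitting.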
# [3] = read-out: Tissue Factor, F3 (gene 2152); experiment: BSK_LPS_TissueFactor: BioMAP Diversity Plus: LPS Assay for Tissue Factor Biomarker Activity (AID 2283084); conditions: primary human HUVEC with PBMC; actives raise or lower the signal
# Summary of the method: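 HUVEC/PBMC co-culture, LPS-activated; CD142 ELISA read 24 h post-dose; bidirectional curve fit vs DMSO negative control.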
# [4] = read-out: Tumor necrosis factor (Homo sapiens) (UniProt P01375); experiment: BSK_LPS_TNFa: BioMAP Diversity Plus: LPS Assay for Tumour Necrosis Factor alpha (TNFa) Biomarker Activity (AID 2283085); conditions: primary human HUVEC with PBMC; actives raise or lower the signal;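 for AC50: TNFa protein level quantified by ELISA in the co-culture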
# Summary of the method: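 TNFa was quantified by ELISA in LPS-activated co-cultures of human endothelial cells and PBMC, 24 h post-dosing. Both increases and decreases versus DMSO were fitted.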
# [5] = read-out: Vascular cell adhesion molecule 1 (VCAM1), VCAM1 (gene 7412); experiment: BSK_LPS_VCAM1: BioMAP Diversity Plus: LPS Assay for Vascular cell adhesion molecule 1 (VCAM1) Biomarker Activity (AID 2283086); conditions: primary human HUVEC with PBMC; actives raise or lower the signal
# Summary of the method: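 VCAM-1 quantified by ELISA in an LPS-activated co-culture of human endothelial cells and peripheral blood mononuclear cells, read 24 h post-treatment. Fitted in both directions versus DMSO; parallel SRB staining flags overt cytotoxicity.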
# [6] = read-out: CD40, CD40 (gene 958); experiment: BSK_SAg_CD40: BioMAP Diversity Plus: SAg Assay for CD40 Biomarker Activity (AID 2283088); conditions: primary human HUVEC with PBMC; actives raise or lower the signal
# Summary of the method: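 HUVEC/PBMC co-culture, 24 h post-dose; CD40 by ELISA, fluorescence intensity; bidirectional fit vs DMSO negative control.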
# [7] = read-out: CD69, CD69 (gene 969); experiment: BSK_SAg_CD69: BioMAP Diversity Plus: SAg Assay for CD69 Biomarker Activity (AID 2283089); conditions: primary human HUVEC with PBMC; actives raise or lower the signal;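 for AC50: cell surface CD69 protein quantified by ELISA with fluorescence detection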
# Summary of the method: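 Values derive from bidirectional fitting relative to DMSO vehicle. Cells: umbilical vein endothelium plus peripheral blood mononuclear cells, treated 24 h before fluorescent ELISA for CD69.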
# [8] = read-out: Monocyte Chemoattractant Protein-1 (MCP1), CCL2 (gene 6347); experiment: BSK_SAg_MCP1: BioMAP Diversity Plus: SAg Assay for Monocyte Chemoattractant Protein-1 (MCP1) Biomarker Activity (AID 2283090); conditions: primary human HUVEC with PBMC; actives raise or lower the signal
# Summary of the method: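 Values derive from bidirectional fitting of ELISA-measured MCP1 against DMSO controls. Readings were taken 24 h after dosing human vascular endothelial cells co-cultured with peripheral blood mononuclear cells under superantigen stimulation.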
# [9] = read-out: E-selectin (Homo sapiens) (UniProt P16581); experiment: BSK_SAg_Eselectin: BioMAP Diversity Plus: SAg Assay for Eselectin Biomarker Activity (AID 2283091); conditions: primary human HUVEC with PBMC; actives raise or lower the signal
# Summary of the method: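 E-selectin ELISA readout at 24 h post-dosing in human umbilical vein endothelial cell/PBMC co-culture; gain or loss of signal fitted relative to DMSO baseline.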
# [10] = read-out: Monokine induced gamma interferon (MIG), CXCL9 (gene 4283); experiment: BSK_SAg_MIG: BioMAP Diversity Plus: SAg Assay for Monokine induced gamma interferon (MIG) Biomarker Activity (AID 2283092); conditions: primary human HUVEC with PBMC; actives raise or lower the signal
# Summary of the method: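 Values reflect bidirectional fitting of ELISA-measured MIG against DMSO vehicle, taken 24 h after dosing of a co-culture of human umbilical vein endothelial cells and peripheral blood mononuclear cells.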
# [11] = read-out: Interleukin-8 (IL8), CXCL8 (gene 3576); experiment: BSK_SAg_IL8: BioMAP Diversity Plus: SAg Assay for Interleukin-8 (IL8) Biomarker Activity (AID 2283094); conditions: primary human HUVEC with PBMC; actives raise or lower the signal
# Summary of the method: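 ELISA readout of IL-8 from a superantigen-activated endothelial/PBMC primary human co-culture, taken 24 h post-dosing and fitted in both directions against DMSO; parallel SRB total-protein staining flags overt cytotoxicity.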
# [12] = BSK_SAg_Proliferation: Cell Proliferation Assessment in the BioMAP Diversity Plus: SAg Assay (AID 2283095); conditions: primary human HUVEC with PBMC;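 note: relative cell number as total protein by SRB absorbance in sub-confluent culture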
# Summary of the method: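 Relative cell number in the endothelial cell/PBMC co-culture was quantified at 96 h by SRB staining (0.1% SRB, 10% TCA fixation, read at 560 nm). Curves were fitted in both directions relative to DMSO baseline.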
# [13] = BSK_SAg_SRB: Viability Assessment in the BioMAP Diversity Plus: SAg Assay (AID 2283096); conditions: primary human HUVEC with PBMC;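 note: cells read one day after compound addition; hits may be either gain or loss of signal compared with DMSO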
# Summary of the method: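 This overt-cytotoxicity endpoint quantifies protein in human endothelial/PBMC co-cultures at 24 h using SRB absorbance (560 nm) after trichloroacetic acid fixation. Values reflect signal change from the DMSO negative control, fitted bidirectionally.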
# [14] = target: human CYP2D6, CYP2D6 (gene 1565) (UniProt P10635); experiment: NVS_ADME_hCYP2D6: NovaScreen (NVS) CYP450-related Enzyme Activity (ADME) Assay for human CYP2D6 (AID 2283107; active = hit-call score of the fitted dose curve at least 0.9, where 1 is the maximum)
# Summary of the method: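 Fluorescence intensity read 1 h post-dosing; insect-cell-expressed recombinant protein with fluorogenic substrate, no cells. Activity is scored as signal loss relative to acetonitrile baseline, first at a single 10 uM concentration in duplicate, then as concentration series for confirmed actives.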
# [15] = target: human CYP2C9, CYP2C9 (gene 1559) (UniProt P11712); experiment: NVS_ADME_hCYP2C9: NovaScreen (NVS) CYP450-related Enzyme Activity (ADME) Assay for human CYP2C9 (AID 2283108; active = hit-call score of the fitted dose curve at least 0.9, where 1 is the maximum)
# Summary of the method: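 Cell-free assay of recombinant human CYP2C9 produced in Sf9 cells, with enzyme activity read by fluorescence intensity 0.75 h after compound addition. Loss of signal versus an acetonitrile negative control indicates inhibition. Primary screen used 10 uM in duplicate; actives were retested in concentration series.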
# [16] = target: human CYP19A1, CYP19A1 (gene 1588) (UniProt P11511); experiment: NVS_ADME_hCYP19A1: NovaScreen (NVS) CYP450-related Enzyme Activity (ADME) Assay for human CYP19A1 (AID 2283098; active = hit-call score of the fitted dose curve at least 0.9, where 1 is the maximum;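 for AC50: potency for inhibitors seen as loss of fluorescent enzyme signal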)
# Summary of the method: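 Compounds were first screened at 10 uM in duplicate against purified enzyme, with a fluorogenic substrate and fluorescence intensity detection after 0.5 h. Inhibition appears as reduced signal against acetonitrile control.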
# [17] = target: Cytochrome P450 3A4 (Homo sapiens) (UniProt P08684); experiment: NVS_ADME_hCYP3A4: NovaScreen (NVS) CYP450-related Enzyme Activity (ADME) Assay for human CYP3A4 (AID 2283110; active = hit-call score of the fitted dose curve at least 0.9, where 1 is the maximum)
# Summary of the method: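 Activity is derived from decreased fluorescence intensity relative to acetonitrile, measured 0.33 hour after dosing insect-cell-expressed CYP3A4 in a cell-free format. Screening used 10 uM in duplicate before concentration-response follow-up.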
# Sequence of E-selectin (Homo sapiens) (P16581 whole entry, looked up): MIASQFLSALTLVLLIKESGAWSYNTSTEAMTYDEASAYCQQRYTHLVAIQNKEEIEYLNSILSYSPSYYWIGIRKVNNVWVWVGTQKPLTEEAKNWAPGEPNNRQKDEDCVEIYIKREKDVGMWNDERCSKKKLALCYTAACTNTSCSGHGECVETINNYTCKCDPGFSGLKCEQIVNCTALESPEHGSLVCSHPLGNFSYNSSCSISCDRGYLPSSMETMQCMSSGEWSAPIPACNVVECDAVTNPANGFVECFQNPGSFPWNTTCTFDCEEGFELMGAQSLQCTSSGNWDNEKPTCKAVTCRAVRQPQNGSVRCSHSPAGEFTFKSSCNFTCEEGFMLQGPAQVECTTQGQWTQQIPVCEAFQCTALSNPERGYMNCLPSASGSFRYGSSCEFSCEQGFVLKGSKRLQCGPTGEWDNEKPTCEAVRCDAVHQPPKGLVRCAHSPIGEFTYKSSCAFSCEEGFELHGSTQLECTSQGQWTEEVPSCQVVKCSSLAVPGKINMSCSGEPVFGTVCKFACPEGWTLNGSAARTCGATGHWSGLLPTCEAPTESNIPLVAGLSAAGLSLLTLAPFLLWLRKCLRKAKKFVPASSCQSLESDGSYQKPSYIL
# Sequence of Tumor necrosis factor (Homo sapiens) (P01375 whole entry, looked up): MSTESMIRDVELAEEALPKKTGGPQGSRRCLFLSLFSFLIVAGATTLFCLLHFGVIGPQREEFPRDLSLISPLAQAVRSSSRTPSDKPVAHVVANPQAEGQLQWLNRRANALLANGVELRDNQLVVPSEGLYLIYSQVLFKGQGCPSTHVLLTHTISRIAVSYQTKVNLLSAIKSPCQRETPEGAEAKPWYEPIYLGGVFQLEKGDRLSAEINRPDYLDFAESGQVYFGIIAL
# Sequence of human CYP19A1, CYP19A1 (gene 1588) (P11511 whole entry, looked up): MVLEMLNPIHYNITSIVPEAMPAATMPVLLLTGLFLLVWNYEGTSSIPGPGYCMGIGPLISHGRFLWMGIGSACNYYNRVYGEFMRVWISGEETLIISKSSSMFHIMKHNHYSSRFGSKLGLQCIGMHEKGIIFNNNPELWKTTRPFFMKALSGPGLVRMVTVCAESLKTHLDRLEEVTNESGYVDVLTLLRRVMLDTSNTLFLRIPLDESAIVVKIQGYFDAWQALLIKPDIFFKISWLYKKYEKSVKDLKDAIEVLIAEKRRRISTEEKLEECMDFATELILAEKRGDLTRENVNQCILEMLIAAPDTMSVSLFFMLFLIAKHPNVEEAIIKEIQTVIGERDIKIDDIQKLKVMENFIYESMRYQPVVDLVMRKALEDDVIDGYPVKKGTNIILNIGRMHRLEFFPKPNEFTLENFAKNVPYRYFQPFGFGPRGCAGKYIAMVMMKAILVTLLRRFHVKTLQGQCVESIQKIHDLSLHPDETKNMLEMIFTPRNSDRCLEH
# Sequence of human CYP2C9, CYP2C9 (gene 1559) (P11712 whole entry, looked up): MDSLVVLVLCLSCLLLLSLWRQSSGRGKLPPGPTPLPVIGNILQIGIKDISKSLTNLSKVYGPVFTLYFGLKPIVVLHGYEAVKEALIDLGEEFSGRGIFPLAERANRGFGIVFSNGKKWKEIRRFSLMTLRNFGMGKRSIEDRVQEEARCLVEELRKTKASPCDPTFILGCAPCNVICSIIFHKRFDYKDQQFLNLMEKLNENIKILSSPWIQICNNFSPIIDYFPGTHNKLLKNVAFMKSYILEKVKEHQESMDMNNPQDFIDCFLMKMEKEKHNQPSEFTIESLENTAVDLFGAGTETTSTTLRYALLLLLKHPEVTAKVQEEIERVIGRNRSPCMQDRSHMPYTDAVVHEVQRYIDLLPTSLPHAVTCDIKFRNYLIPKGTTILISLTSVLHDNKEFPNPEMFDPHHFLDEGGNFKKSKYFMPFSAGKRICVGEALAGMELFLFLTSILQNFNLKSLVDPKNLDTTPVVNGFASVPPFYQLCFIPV
# Sequence of human CYP2D6, CYP2D6 (gene 1565) (P10635 whole entry, looked up): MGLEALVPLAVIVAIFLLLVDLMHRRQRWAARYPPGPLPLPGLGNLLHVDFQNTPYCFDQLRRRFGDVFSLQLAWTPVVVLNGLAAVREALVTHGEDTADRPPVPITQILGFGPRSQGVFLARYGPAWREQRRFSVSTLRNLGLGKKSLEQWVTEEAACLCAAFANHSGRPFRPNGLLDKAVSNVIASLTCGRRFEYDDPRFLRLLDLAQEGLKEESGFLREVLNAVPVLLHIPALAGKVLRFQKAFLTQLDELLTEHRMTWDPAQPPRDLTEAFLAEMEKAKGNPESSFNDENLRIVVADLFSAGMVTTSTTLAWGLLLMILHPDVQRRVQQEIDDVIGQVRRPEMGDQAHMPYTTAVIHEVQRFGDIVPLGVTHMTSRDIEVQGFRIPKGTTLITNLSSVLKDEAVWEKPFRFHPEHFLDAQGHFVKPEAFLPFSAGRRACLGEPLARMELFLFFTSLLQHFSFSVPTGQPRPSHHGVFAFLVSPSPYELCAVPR
# Sequence of Cytochrome P450 3A4 (Homo sapiens) (P08684 whole entry, looked up): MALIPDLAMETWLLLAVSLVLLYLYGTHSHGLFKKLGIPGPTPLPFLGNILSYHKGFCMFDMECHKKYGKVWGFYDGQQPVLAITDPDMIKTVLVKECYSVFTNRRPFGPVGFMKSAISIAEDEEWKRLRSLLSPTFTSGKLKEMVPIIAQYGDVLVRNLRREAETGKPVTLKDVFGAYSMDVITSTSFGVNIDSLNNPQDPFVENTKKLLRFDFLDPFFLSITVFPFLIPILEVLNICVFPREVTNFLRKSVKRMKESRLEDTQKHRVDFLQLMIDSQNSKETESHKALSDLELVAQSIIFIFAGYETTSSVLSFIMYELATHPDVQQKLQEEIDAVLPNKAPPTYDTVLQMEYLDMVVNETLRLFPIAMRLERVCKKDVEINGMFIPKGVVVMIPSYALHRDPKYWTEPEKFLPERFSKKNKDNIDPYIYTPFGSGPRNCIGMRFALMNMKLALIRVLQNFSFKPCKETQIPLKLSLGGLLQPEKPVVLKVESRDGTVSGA
compound,measurement,setting,value
CCCCCCCCC=O,outcome,[1],inactive
same,outcome,[2],inactive
same,outcome,[3],inactive
same,outcome,[4],inactive
same,outcome,[5],inactive
same,outcome,[6],inactive
same,outcome,[7],inactive
same,outcome,[8],inactive
same,outcome,[9],inactive
same,outcome,[10],inactive
same,outcome,[11],inactive
same,outcome,[12],inactive
same,outcome,[13],inactive
Cc1ccc(O)c(C(C)(C)C)c1,AC50,[1],33 µM (active)
same,outcome,[2],inactive
same,AC50,[3],30.4 µM (active)
same,AC50,[4],34.8 µM (active)
same,AC50,[5],36.8 µM (active)
same,AC50,[6],35.5 µM (active)
same,AC50,[7],30.9 µM (active)
same,AC50,[8],36.6 µM (active)
same,AC50,[9],37.5 µM (active)
same,AC50,[10],38.1 µM (active)
same,AC50,[11],32.8 µM (active)
same,AC50,[12],32 µM (active)
same,AC50,[13],31.9 µM (active)
Nc1ccc(F)c([N+](=O)[O-])c1,outcome,[14],inactive
same,outcome,[15],inactive
CCCCCCCCCCCCCCCC(=O)OC[C@H](O)[C@H]1OC(=O)C(O)=C1O,AC50,[16],2.33 µM (active)
CCc1c(C)cc(N)c(CC)c1N,outcome,[1],inactive
same,outcome,[2],inactive
same,outcome,[3],inactive
same,outcome,[4],inactive
same,outcome,[5],inactive
same,outcome,[6],inactive
same,outcome,[7],inactive
same,outcome,[8],inactive
same,outcome,[9],inactive
same,outcome,[10],inactive
same,outcome,[11],inactive
same,outcome,[12],inactive
same,outcome,[13],inactive
NCCNCCN,outcome,[1],inactive
same,outcome,[2],inactive
same,outcome,[3],inactive
same,outcome,[4],inactive
same,outcome,[5],inactive
same,outcome,[6],inactive
same,outcome,[7],inactive
same,outcome,[8],inactive
same,outcome,[9],inactive
same,outcome,[10],inactive
same,outcome,[11],inactive
same,outcome,[12],inactive
same,outcome,[13],inactive
CN(C)CCCN,outcome,[16],inactive
CC(=O)O[C@]1(C(C)=O)CC[C@H]2[C@@H]3C[C@H](C)C4=CC(=O)CC[C@]4(C)[C@H]3CC[C@@]21C,outcome,[1],inactive
same,outcome,[2],inactive
same,outcome,[3],inactive
same,outcome,[4],inactive
same,outcome,[5],inactive
same,outcome,[6],inactive
same,outcome,[7],inactive
same,outcome,[8],inactive
same,outcome,[9],inactive
same,outcome,[10],inactive
same,outcome,[11],inactive
same,outcome,[12],inactive
same,outcome,[13],inactive
same,AC50,[15],0.119 µM (active)
same,AC50,[17],0.00997 µM (active)
CC1COc2ccccc2N1C(=O)C(Cl)Cl (centres undefined),AC50,[1],5.75 µM (active)
same,outcome,[2],inactive
same,outcome,[3],inactive
same,AC50,[4],4.9 µM (active)
same,AC50,[5],9.65 µM (active)
same,AC50,[6],7.65 µM (active)
same,AC50,[7],5.91 µM (active)
same,outcome,[8],inactive
same,AC50,[9],13.3 µM (active)
same,outcome,[10],inactive
same,outcome,[11],inactive
same,outcome,[12],inactive
same,AC50,[13],10.3 µM (active)
